Measurements from PubChem BioAssay (Tox21).
Results filed as inconclusive are left out. Active and inactive are the calls of the source. Unless noted, calls come from the whole dose curve; as a rule, active = well fitted curve in the direction sought with a large enough effect in the repeat runs; inconclusive = weak or mixed curves; inactive = no such curve, though single readings can be large; an effect the other way counts as inactive or inconclusive.

Legend:
[1] = molecular target: Peroxisome proliferator-activated receptor delta (Homo sapiens) (UniProt Q03181); experiment: qHTS assay to identify small molecule agonists of the peroxisome proliferator-activated receptor delta (PPARd) signaling pathway (AID 743212; calls by dose curve;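 note: HEK293H cells with PPARd UAS beta-lactamase reporter GeneBLAzer system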)
Summary of the method: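 Steps: seed PPARd-bla HEK293H cells; incubate 5 h, 37 C, 5% CO2; add compounds in DMSO; incubate, 37 C; add LiveBLAzer B/G FRET substrate; hold 2 h at room temperature; measure fluorescence.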

[2] = qHTS assay to identify small molecule antagonists of the peroxisome proliferator-activated receptor delta (PPARd) signaling pathway - cell viability counter screen (AID 743213); note: nearly all actives have a fitted effect of over 50% in size
Summary of the method: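 PPARd-bla HEK293H cells were treated with compounds plus agonist L165041 (300 nM final) for 17 h at 37 C. Viability was then read in the same wells by CellTiter-Glo luminescence after 30 min at room temperature.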

[3] = molecular target: Peroxisome proliferator-activated receptor delta (Homo sapiens) (UniProt Q03181); experiment: qHTS assay to identify small molecule antagonists of the peroxisome proliferator-activated receptor delta (PPARd) signaling pathway (AID 743215; active = well fitted inhibition curve with a large enough effect in the signal ratio in the repeat runs, not every such curve was filed as active; the % refers to the signal ratio;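 note: cells stimulated with agonist L165041 at 300 nM final during compound exposure; series mostly up to about 62 µM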)
Summary of the method: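 Here, a reporter line (HEK293H, beta-lactamase under a UAS) measures PPARd signaling. Compounds are tested against agonist L165041 at 300 nM final concentration over 17 h at 37 C, with fluorescence read after substrate.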

[4] = qHTS assay to identify small molecule agonists of the farnesoid-X-receptor (FXR) signaling pathway - cell viability counter screen (AID 743218); note: nearly all actives have a fitted effect of over 45% in size
Summary of the method: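 Quantitative HTS counter screen measuring ATP-based viability via CellTiter-Glo luminescence in HEK 293T cells carrying a UAS-driven beta-lactamase reporter, after 16 h compound exposure at 37 C.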

[5] = qHTS assay to identify small molecule antagonists of the farnesoid-X-receptor (FXR) signaling pathway - cell viability counter screen (AID 743221; active = well fitted cell-killing curve with a large enough effect in the repeat runs, not every such curve was filed as active; note: nearly all actives have a fitted effect of over 50% in size)
Summary of the method: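 Here viability was scored by luminescence after CellTiter-Glo addition to wells already read for beta-lactamase. Prior treatment: compound plus CDCA (50 uM final), 16 h, 37 C, HEK 293T FXR-bla cells.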

[6] = molecular target: Vitamin D3 receptor (Homo sapiens) (UniProt P11473); experiment: qHTS assay to identify small molecule agonists of the vitamin D receptor (VDR) signaling pathway (AID 743222; calls by dose curve)
Summary of the method: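 Tox21 cell reporter format: VDR-bla line, 16 h compound exposure in 5% CO2 at 37C, then fluorescence intensity after 2 h with LiveBLAzer B/G FRET substrate.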

[7] = molecular target: Vitamin D3 receptor (Homo sapiens) (UniProt P11473); experiment: qHTS assay to identify small molecule antagonists of the vitamin D receptor (VDR) signaling pathway (AID 743223; active = well fitted inhibition curve with a large enough effect in the signal ratio in the repeat runs, not every such curve was filed as active; the % refers to the signal ratio)
Summary of the method: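 Inhibition of agonist-driven VDR signalling is scored in VDR-bla cells: 3 nM final 1alpha,25-dihydroxyvitamin D3 plus compound, 16 h at 37C, then beta-lactamase detection by FRET substrate fluorescence after 2 h.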

[8] = qHTS assay to identify small molecule agonists of the vitamin D receptor (VDR) signaling pathway - cell viability counter screen (AID 743224); note: series mostly up to about 63 µM; nearly all actives have a fitted effect of over 50% in size
Summary of the method: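 CellTiter-Glo viability readout on VDR-bla cells, measured after 16 h of compound treatment at 37C in the same wells.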

[9] = qHTS assay to identify small molecule antagonists of the vitamin D receptor (VDR) signaling pathway - cell viability counter screen (AID 743225); note: nearly all actives have a fitted effect of over 50% in size
Summary of the method: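 Compounds were pinned onto VDR-bla HEK 293T cells together with 1-alpha,25-dihydroxyvitamin D3 at 3 nM final. After 16 h at 37C and 5% CO2 plus the reporter readout, cell viability was measured by CellTiter-Glo luminescence (30 min, room temperature).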

[10] = qHTS assay to identify small molecule agonists of the NFkB signaling pathway (AID 1159509; active = well fitted curve in the direction sought with a large enough effect in the signal ratio in the repeat runs, not every such curve was filed as active; the % refers to the signal ratio; note: series mostly up to about 61 µM)
Summary of the method: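 Beta-lactamase reporter assay run in quantitative high-throughput format on an NF-kB-responsive ME-180 line, with 5 hr compound treatment and a FRET-based blue/green fluorescence readout.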

[11] = qHTS assay to identify small molecule agonists of the NFkB signaling pathway - cell viability counter screen (AID 1159515; calls by dose curve; note: series mostly up to about 61 µM; nearly all actives have a fitted effect of over 55% in size)
Summary of the method: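 Tox21 library compounds were tested for cytotoxicity against NFkB-bla ME-180 cells during a 5 hr exposure at 37 C. CellTiter-Glo luminescence served as the viability read-out.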

[12] = qHTS assay to identify small molecule agonists of the endoplasmic reticulum stress response signaling pathway (AID 1159516; active = well fitted activation curve with a large enough effect in the signal ratio in the repeat runs, not every such curve was filed as active; the % refers to the signal ratio)
Summary of the method: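 Fluorescence at 460 and 530 nm (405 nm excitation) reports beta-lactamase from an ER stress response element in HeLa cells treated 5 hr at 37 C.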

[13] = qHTS assay to identify small molecule agonists of the endoplasmic reticulum stress response signaling pathway - cell viability counter screen (AID 1159517; calls by dose curve)
Summary of the method: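 After overnight attachment, ESRE-bla HeLa cells were treated with Tox21 library compounds for 5 hr. CellTiter-Glo luminescence, read 30 min post-addition at room temperature, reported viability.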

[14] = qHTS assay to identify small molecule antagonists of the retinoid-related orphan receptor gamma (ROR-gamma) signaling pathway - cell viability counter screen (AID 1159520); note: nearly all actives have a fitted effect of over 50% in size
Summary of the method: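 Cytotoxicity was read from cellular ATP (CellTiter-Glo luminescence) after 16 hr at 37 C with 1 uM doxycycline induction. The inducer was added 2 hr after compound transfer to Tet-on ROR gamma CHO cells.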

[15] = molecular target: Nuclear receptor ROR-gamma (Homo sapiens) (UniProt P51449); experiment: qHTS assay to identify small molecule antagonists of the retinoid-related orphan receptor gamma (ROR-gamma) signaling pathway (AID 1159521)
Summary of the method: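 Test compounds were applied to Tet-on RORγ CHO cells 2 h ahead of doxycycline hyclate (1 uM final). Luciferase reporter activity was quantified by luminescence after 16 h at 37 C and 5% CO2.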

[16] = qHTS assay to identify small molecule agonists of the AP-1 signaling pathway - cell viability counter screen (AID 1159525; calls by dose curve; note: nearly all actives have a fitted effect of over 55% in size)
Summary of the method: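 Intracellular ATP by Cell Titer Glo luminescence (30 min, RT) in the same ME-180 AP-1-bla wells after the 5 h compound exposure at 37 °C. Normalised to tetra n-octyl ammonium bromide and DMSO controls.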

[17] = qHTS assay to identify small molecule agonists of the AP-1 signaling pathway (AID 1159526; calls by dose curve)
[18] = molecular target: Bile acid receptor (Homo sapiens) (UniProt Q96RI1); experiment: qHTS assay to identify small molecule agonists of the farnesoid-X-receptor (FXR) signaling pathway (AID 743220; active = well fitted activation curve with a large enough effect in the signal ratio in the repeat runs, not every such curve was filed as active; the % refers to the signal ratio)
Summary of the method: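 FXR-UAS-bla HEK 293T cells carrying a UAS-driven beta-lactamase reporter were plated for 5 h at 37C/5% CO2, then exposed to DMSO-dissolved Tox21 10K compounds for 16 h at 37C. A LiveBLAzer B/G FRET substrate was loaded for 2 h at room temperature before fluorescence reading.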

[19] = qHTS assay to identify small molecule agonists of the peroxisome proliferator-activated receptor delta (PPARd) signaling pathway - cell viability counter screen (AID 743211); note: nearly all actives have a fitted effect of over 55% in size
Summary of the method: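 In the same wells used for beta-lactamase reporter measurement, cytotoxicity is scored by CellTiter-Glo. HEK293H PPARd-bla cells receive compound for 17 h at 37C following a 5 h settling period.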

Measured: Potency

Peroxisome proliferator-activated receptor delta (Homo sapiens), sequence (Q03181 whole entry, looked up): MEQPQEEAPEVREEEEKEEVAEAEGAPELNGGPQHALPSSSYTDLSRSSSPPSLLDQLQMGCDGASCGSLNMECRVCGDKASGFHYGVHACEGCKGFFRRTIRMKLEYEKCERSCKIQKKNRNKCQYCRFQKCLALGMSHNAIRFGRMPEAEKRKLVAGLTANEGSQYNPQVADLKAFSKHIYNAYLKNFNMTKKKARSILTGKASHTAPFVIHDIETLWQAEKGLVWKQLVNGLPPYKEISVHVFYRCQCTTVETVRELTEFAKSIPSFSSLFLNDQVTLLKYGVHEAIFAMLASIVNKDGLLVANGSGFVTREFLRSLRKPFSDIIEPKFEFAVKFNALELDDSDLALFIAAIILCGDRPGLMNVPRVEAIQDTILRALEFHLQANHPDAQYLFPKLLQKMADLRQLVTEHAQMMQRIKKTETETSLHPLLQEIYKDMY
Bile acid receptor (Homo sapiens), sequence (Q96RI1 whole entry, looked up): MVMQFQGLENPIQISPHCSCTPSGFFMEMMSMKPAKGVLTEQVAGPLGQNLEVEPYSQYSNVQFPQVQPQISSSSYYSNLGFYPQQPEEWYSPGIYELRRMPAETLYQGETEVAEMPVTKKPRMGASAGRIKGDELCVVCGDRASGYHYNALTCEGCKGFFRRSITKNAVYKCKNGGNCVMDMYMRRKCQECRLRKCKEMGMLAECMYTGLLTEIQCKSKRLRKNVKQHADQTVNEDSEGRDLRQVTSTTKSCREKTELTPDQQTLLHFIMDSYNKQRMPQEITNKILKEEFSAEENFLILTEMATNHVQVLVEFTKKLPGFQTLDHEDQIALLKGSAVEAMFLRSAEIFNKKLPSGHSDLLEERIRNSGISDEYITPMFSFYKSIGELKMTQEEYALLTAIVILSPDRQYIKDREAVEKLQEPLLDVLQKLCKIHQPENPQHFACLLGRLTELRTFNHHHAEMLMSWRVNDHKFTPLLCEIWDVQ
Vitamin D3 receptor (Homo sapiens), sequence (P11473 whole entry, looked up): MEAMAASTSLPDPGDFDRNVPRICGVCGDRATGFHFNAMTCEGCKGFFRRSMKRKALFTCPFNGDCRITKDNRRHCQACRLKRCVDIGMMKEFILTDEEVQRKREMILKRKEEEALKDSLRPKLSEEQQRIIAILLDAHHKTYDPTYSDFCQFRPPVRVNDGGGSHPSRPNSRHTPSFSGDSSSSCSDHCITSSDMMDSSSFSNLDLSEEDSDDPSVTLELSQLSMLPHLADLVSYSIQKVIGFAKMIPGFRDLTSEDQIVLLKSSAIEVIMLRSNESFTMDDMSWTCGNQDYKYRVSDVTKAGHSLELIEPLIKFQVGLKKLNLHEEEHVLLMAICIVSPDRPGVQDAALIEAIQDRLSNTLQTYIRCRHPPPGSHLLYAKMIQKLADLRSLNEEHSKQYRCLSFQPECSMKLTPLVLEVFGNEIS

CC[N+](=O)[O-]
not listed: [18] | [19]
inactive: all other assays above

Cc1ccc(N=C=O)cc1N=C=O
not listed: [1] | [3] | [18] | [19]
inactive: all other assays above

C=CC(=O)OCC(CC)CCCC (stereo not drawn)
not listed: [1] | [3] | [7] | [18] | [19]
inactive: all other assays above

COC(=O)Nc1cccc(OC(=O)Nc2cccc(C)c2)c1
not listed: [3] | [6] | [7] | [19]
inactive: all other assays above

Cc1ccccc1N
not listed: [3] | [6] | [7] | [18]
inactive: all other assays above

CN(C)NC(=O)CCC(=O)O
not listed: [3] | [18]
inactive: all other assays above

CN(C)C(=O)C(c1ccccc1)c1ccccc1
not listed: [3] | [7] | [18] | [19]
inactive: all other assays above

COc1nc(NC(C)C)nc(NC(C)C)n1
not listed: [3] | [19]
inactive: all other assays above

CN(C)CCC#N
not listed: [18]
inactive: all other assays above
